Ten compounds from PubChem BioAssay (Tox21) can be followed below.

Assay [1] can be described thus: qHTS assay to identify small molecule antagonists of the estrogen receptor alpha (ER-alpha) signaling pathway using the BG1 cell line in the presence of 0.1 nM 17-beta-estradiol - cell viability counter screen (AID 1259241). Also: % is scaled to controls: 0 for no effect and ±100 for the full control effect; nearly all actives have a fitted effect of over 40% in size. An outline of the steps:
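Live-cell protease activity (CellTiter-Fluor fluorescence, 30 min) was read in the same wells after VM7Luc4E2 cells had been exposed to compounds with 0.1 nM 17beta-estradiol for 22 hr at 37C.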

Assay [2] can be described thus: qHTS assay to identify small molecule antagonists of the androgen receptor (AR) signaling pathway using the MDA cell line in the presence of 0.5 nM R1881 - cell viability counter screen (AID 1259242). Also: % is scaled to controls: 0 for no effect and ±100 for the full control effect; nearly all actives have a fitted effect of over 45% in size. An outline of the steps: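 Cells seeded at 3,000/well and allowed 5 hr at 37C, 0% CO2 before compound transfer and R1881 (0.5 nM final) addition; 16 hr later, live-cell protease fluorescence indicated cytotoxicity.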

The nature of assay [3]: qHTS assay to identify small molecule HDAC inhibitors (AID 1259364).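 Also: wild-type HCT-116 cells with endogenous class I/II HDAC activity; top concentration of the series differs between compounds; % is scaled to controls: 0 for no effect and ±100 for the full control effect; nearly all actives have a fitted effect of over 45% in size.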 A digest of the protocol: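 HCT-116 wt cells, 1,500/well, overnight attach. Compounds (DMSO) 2 h, 37 °C. HDAC-Glo I/II, 30 min RT. Luminescence.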
Assay [4] is described as follows: qHTS assay to identify small molecule HDAC inhibitors - cell viability counter screen (AID 1259365). Also: series mostly up to about 92 µM; % is scaled to controls: 0 for no effect and ±100 for the full control effect; nearly all actives have a fitted effect of over 50% in size. An outline of the steps:
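HCT-116 (wild type), 1,500 cells/well, overnight 37C/5% CO2; compound in DMSO 2hr; CellTiter-Glo 30min RT; luminescence read.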

A short description of assay [5]: qHTS assay to identify small molecule agonists of the sonic hedgehog signaling (Shh) pathway - cell viability counter screen (AID 1259366). Also: nearly all actives have a fitted effect of over 50% in size. Also: potency is read from the fitted curve at half-maximal effect. A digest of the protocol:
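CellTiter-Fluor fluorescence read-out, 1 hr at 37C, added after 23hr compound exposure. Cells: 3T3 Gli1-Luc, an NIH/3T3 clone with stably integrated Gli1-Luc reporter, plated 4hr before compound.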

The nature of assay [6]: qHTS assay to identify small molecule antagonists of the sonic hedgehog signaling (Shh) pathway - cell viability counter screen (AID 1259367). Also: nearly all actives have a fitted effect of over 55% in size. Also: potency is read from the fitted curve at half-maximal effect. An outline of the steps: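 Fluorescence read-out (CellTiter-Fluor, 1 hr at 37C) taken after 23 hr compound treatment of 3T3 Gli1-Luc cells stimulated with conditioned medium. Cells were seeded at 2,000 per well and pre-incubated 4 hr.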

Assay [7] can be described thus: qHTS assay to identify small molecule agonists of the sonic hedgehog signaling (Shh) pathway (AID 1259368; calls by dose curve; also: nearly all actives have a fitted effect of over 15% in size; also: potency is read from the fitted curve at half-maximal effect). A digest of the protocol: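 Following a 24 hr incubation with DMSO-dissolved compounds at 37 C, 5% CO2, Gli1-Luc NIH/3T3-derived cells received luciferase reagent for 30 min at room temperature prior to luminescence measurement.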
Assay [8] in a line: qHTS assay to identify small molecule antagonists of the sonic hedgehog signaling (Shh) pathway (AID 1259369; calls by dose curve; also: nearly all actives have a fitted effect of over 45% in size; also: potency is read from the fitted curve at half-maximal effect). A digest of the protocol:
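Read-out is luminescence from a firefly luciferase gene controlled by the Gli1 response element, in 3T3Gli1-Luc cells pre-incubated 4hr then exposed to compounds and conditioned medium for 24hr.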

Assay [9] can be described thus: qHTS assay to identify small molecule agonists of the androgen receptor (AR) signaling pathway in the presence of an antagonist - cell viability counter screen (AID 1259379). Also: nearly all actives have a fitted effect of over 25% in size. Also: potency is read from the fitted curve at half-maximal effect. A digest of the protocol: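 Each compound was tested at 15 concentrations on MDA-kb2 cells in the presence of 3.0uM nilutamide. Viability was measured by CellTiter-Fluor fluorescence after a 16 hr incubation at 37C in a CO2-free atmosphere.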

Assay [10] can be described thus: qHTS assay to identify small molecule agonists of the estrogen receptor beta (ER-beta) signaling pathway - cell viability counter screen (AID 1259380). Also: nearly all actives have a fitted effect of over 30% in size. Also: potency is read from the fitted curve at half-maximal effect. A digest of the protocol: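 Compounds dissolved in DMSO were pin-transferred onto ER-beta-UAS-bla HEK293T cells that had settled 6 hr, and exposure ran 16 hr at 37C. Following the reporter read, CellTiter-Glo luminescence after 30 min at room temperature indicated cytotoxicity.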

The nature of assay [11]: qHTS assay to identify small molecule antagonists of the estrogen receptor beta (ER-beta) signaling pathway - cell viability counter screen (AID 1259382). Also: series mostly up to about 92 µM; % is scaled to controls: 0 for no effect and ±100 for the full control effect; nearly all actives have a fitted effect of over 55% in size. An outline of the steps:
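CellTiter-Glo ATP luminescence measured after the LiveBLAzer read in the same wells; ER-beta-UAS-bla HEK293T cells, 16 hr compound treatment with 1nM 17-beta-estradiol agonist at 37C, 5% CO2.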

Assay [12] can be described thus: qHTS assay to identify small molecule agonists or antagonists of the thyroid stimulating hormone receptor (TSHR) signaling pathway - wild type cell line counter screen (AID 1259384; calls by dose curve; also: % is scaled to controls: 0 for no effect and ±100 for the full control effect). An outline of the steps: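 Wild-type Hek293 cells, 800/well, 18 h at 37C, then compound with Ro20-1724 for 30 min RT. cAMP by HTRF (cAMP-d2/anti-cAMP cryptate), 1 h RT, fluorescence read. 15 concentrations, triplicates.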

Assay [13] addresses Thyrotropin receptor (Homo sapiens) (UniProt P16473). Briefly: qHTS assay to identify small molecule antagonists of the thyroid stimulating hormone receptor (TSHR) signaling pathway (AID 1259385; calls by dose curve; also: % is scaled to controls: 0 for no effect and ±100 for the full control effect; nearly all actives have a fitted effect of over 20% in size). A digest of the protocol:
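TSHR-HEK293 cells (800/well) plated 18 h, then compounds with Ro20-1724 and TSH at 1.5 ng/mL final, 30 min at room temperature. cAMP quantified by HTRF (cAMP-d2/anti-cAMP-cryptate, 1 h); 15 concentrations in triplicate.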

The target in assay [14] is Estrogen receptor beta (Homo sapiens) (UniProt Q92731). Briefly: qHTS assay to identify small molecule agonists of the estrogen receptor beta (ER-beta) signaling pathway (AID 1259377; active = well fitted activation curve with a large enough effect in the signal ratio in the repeat runs, not every such curve was filed as active; the % refers to the signal ratio; also: % is scaled to controls: 0 for no effect and ±100 for the full control effect). An outline of the steps: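 Beta-lactamase reporter readout: fluorescence of LiveBLAzer B/G FRET substrate after 2 h at room temperature, following 16 h compound treatment of ER-beta-UAS-bla HEK293T cells at 37C in 2% charcoal-stripped FBS medium.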

For assay [15] the target is unchanged. Description: qHTS assay to identify small molecule antagonists of the estrogen receptor beta (ER-beta) signaling pathway (AID 1259378; active = well fitted inhibition curve with a large enough effect in the signal ratio in the repeat runs, not every such curve was filed as active; the % refers to the signal ratio; also: % is scaled to controls: 0 for no effect and ±100 for the full control effect). An outline of the steps:
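ER-beta-UAS-bla HEK293T cells in 2% charcoal-stripped FBS medium treated with compound plus 1nM final 17-beta-estradiol for 16 hr at 37C. Beta-lactamase reporter read by FRET substrate fluorescence after 2 hours at room temperature.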

The target of assay [16] is Androgen receptor (Homo sapiens) (UniProt P10275). Briefly: qHTS assay to identify small molecule agonists of the androgen receptor (AR) signaling pathway in the presence of an antagonist (AID 1259381; calls by dose curve; also: potency is read from the fitted curve at half-maximal effect; nearly all actives have a fitted effect of over 15% in size). An outline of the steps:
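Plated MDA-kb2 cells (3,000/well) were pre-incubated 5hr, given nilutamide (3.0uM final) or buffer, then dosed with compounds in DMSO at 15 concentrations. Luciferase activity was quantified by luminescence after 16hr at 37C.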

Assay [17] in a line: qHTS assay to identify small molecule phospholipidosis (PLD) inducers (AID 1259344; active = well fitted curve in the direction sought with a large enough effect; an effect the other way counts as inactive or inconclusive; also: % is scaled to controls: 0 for no effect and ±100 for the full control effect). An outline of the steps:
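Read-out is LipidTOX Red fluorescence (ex 595/em 615) imaged in HepG2 cells after 24 h compound exposure at 37 C, with Hoechst nuclear counterstain (ex 352/em 461) allowing per-cell normalisation.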

Assay [18] has as its target Estrogen receptor (Homo sapiens) (UniProt P03372). Description: qHTS assay to identify small molecule agonists of the estrogen receptor alpha (ER-alpha) signaling pathway in the presence of an antagonist (AID 1259383; calls by dose curve; also: top concentration of the series differs between compounds; % is scaled to controls: 0 for no effect and ±100 for the full control effect; nearly all actives have a fitted effect of over 15% in size). A digest of the protocol: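 Luminescent ERE-luciferase reporter, VM7Luc4E2 cells (endogenous ER-alpha); 10.0nM ICI-182,780 final; 15-point compound titration; 22hr at 37C; ONE-Glo, 30min RT.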

Values without a mark were called inactive. Records with an inconclusive call do not appear. The source made the active and inactive calls. Unless noted, calls follow the shape of the dose curve; as a rule, active = well fitted curve in the direction sought with a large enough effect in the repeat runs; inconclusive = weak or mixed curves; inactive = no such curve, though single readings can be large; an effect the other way counts as inactive or inconclusive.

Sequence of Thyrotropin receptor (Homo sapiens) (P16473 whole entry, looked up): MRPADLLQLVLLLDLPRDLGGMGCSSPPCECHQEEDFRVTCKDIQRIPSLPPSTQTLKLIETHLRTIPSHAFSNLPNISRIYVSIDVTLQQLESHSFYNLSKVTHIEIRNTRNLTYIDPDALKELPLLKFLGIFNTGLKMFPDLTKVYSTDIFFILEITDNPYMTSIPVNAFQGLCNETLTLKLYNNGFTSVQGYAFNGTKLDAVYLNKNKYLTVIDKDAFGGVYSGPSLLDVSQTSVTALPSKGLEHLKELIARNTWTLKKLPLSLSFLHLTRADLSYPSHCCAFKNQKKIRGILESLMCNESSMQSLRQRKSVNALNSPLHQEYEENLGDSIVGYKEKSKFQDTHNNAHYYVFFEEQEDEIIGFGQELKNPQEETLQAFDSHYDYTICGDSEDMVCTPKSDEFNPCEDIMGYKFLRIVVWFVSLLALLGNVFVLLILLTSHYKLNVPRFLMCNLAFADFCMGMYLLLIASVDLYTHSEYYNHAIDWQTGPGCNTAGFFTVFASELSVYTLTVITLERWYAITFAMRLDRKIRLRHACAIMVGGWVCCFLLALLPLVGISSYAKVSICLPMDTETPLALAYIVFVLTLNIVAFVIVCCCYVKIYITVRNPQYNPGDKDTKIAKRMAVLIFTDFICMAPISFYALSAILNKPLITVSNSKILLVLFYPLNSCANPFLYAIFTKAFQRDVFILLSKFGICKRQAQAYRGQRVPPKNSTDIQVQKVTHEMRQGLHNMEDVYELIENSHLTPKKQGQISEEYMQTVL
Sequence of Estrogen receptor beta (Homo sapiens) (Q92731 whole entry, looked up): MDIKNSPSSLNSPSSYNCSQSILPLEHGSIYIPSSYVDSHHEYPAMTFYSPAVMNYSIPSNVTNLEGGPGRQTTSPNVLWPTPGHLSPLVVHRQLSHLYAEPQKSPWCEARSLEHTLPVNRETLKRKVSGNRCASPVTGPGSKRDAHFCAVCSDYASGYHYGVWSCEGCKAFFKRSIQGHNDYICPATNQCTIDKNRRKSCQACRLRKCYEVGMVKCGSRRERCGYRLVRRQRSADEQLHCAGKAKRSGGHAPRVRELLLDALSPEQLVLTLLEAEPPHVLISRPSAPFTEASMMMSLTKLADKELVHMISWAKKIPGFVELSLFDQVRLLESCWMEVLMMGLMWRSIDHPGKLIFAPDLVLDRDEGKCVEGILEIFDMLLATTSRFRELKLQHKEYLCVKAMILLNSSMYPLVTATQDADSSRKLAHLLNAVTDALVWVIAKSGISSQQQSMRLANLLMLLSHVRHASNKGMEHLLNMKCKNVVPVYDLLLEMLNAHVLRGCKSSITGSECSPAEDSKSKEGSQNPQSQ
Sequence of Estrogen receptor (Homo sapiens) (P03372 whole entry, looked up): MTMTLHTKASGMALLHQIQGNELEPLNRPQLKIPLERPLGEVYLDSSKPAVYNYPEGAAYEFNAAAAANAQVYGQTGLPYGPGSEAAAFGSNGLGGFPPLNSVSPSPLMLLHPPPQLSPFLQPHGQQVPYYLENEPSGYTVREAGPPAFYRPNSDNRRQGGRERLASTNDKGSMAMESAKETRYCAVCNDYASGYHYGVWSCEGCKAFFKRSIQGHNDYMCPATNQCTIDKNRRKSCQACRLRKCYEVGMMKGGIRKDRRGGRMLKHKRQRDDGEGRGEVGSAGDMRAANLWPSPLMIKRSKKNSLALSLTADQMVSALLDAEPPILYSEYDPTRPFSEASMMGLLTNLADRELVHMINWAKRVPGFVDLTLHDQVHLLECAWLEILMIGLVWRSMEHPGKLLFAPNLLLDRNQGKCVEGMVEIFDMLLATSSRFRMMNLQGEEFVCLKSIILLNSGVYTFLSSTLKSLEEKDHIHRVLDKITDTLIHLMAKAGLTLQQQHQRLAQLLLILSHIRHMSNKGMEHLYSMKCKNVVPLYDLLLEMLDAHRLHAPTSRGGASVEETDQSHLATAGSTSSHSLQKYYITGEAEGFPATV
Sequence of Androgen receptor (Homo sapiens) (P10275 whole entry, looked up): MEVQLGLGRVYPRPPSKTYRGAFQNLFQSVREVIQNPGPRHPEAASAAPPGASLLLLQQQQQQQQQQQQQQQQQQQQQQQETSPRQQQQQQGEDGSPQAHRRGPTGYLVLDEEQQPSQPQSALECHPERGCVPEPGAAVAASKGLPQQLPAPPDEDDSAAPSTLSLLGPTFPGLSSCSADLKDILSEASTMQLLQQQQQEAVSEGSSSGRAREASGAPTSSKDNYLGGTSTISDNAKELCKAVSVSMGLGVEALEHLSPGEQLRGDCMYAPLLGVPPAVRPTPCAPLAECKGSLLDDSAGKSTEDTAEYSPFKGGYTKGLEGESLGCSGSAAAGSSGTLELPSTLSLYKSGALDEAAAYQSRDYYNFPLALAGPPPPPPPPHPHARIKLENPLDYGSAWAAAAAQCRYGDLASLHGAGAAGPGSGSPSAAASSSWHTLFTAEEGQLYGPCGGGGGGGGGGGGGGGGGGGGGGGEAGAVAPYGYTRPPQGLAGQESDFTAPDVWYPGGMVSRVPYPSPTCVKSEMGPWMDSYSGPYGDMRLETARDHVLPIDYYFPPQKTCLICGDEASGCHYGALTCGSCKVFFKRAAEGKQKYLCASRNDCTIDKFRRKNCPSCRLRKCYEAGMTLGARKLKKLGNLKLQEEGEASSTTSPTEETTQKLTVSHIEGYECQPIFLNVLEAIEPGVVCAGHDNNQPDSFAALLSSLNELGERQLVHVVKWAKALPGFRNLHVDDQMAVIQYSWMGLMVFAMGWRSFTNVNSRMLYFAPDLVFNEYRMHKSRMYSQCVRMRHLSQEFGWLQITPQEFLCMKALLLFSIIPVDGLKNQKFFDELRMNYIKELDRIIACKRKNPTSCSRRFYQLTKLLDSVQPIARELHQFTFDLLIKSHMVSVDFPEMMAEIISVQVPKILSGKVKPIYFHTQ

In the case of `C=CC(O)CCCCC` (configuration not stated), the Potency entry in assay [1], in assay [2], in assay [3], in [5], in [6] and in assay [7] was “inactive” in each case. The Potency result in assay [8], in [9], in [10], in [11] and in assay [13] was “inactive” throughout. Moreover, the call in assay [4] and in [12] was inactive.

Turning to `COC(=O)C(C)(C)C`, the Potency result in assay [1], in assay [2], in assay [3], in assay [5], in assay [6] and in [7] was “inactive” in each case. Besides, the Potency result in assay [8], in assay [11] and in [13] was “inactive” in each case. In addition, the compound was classed as inactive in assay [4] and in [12].

For `COc1ccc(CN(CCN(C)C)c2ncccn2)cc1`, the Potency result in assay [1], in [2], in assay [3], in assay [5], in assay [6] and in [7] was “inactive” each time. Moreover, the Potency result in assay [8], in assay [14], in assay [15], in assay [9], in [10] and in assay [11] was “inactive” each time. In assay [13], the Potency result is “inactive”. In assay [4], the outcome was inactive.

Take `CCCCCCCCCC(C)C=O` (configuration not stated): the Potency result in [1], in [2], in assay [3], in assay [5], in assay [6] and in [7] was “inactive” throughout. For the same compound, the Potency result in [8], in assay [9] and in assay [13] was “inactive” each time. Besides, the call in assay [4] and in assay [12] was inactive. Also, in assay [10], the Potency is 48.6 µM (active).

Take `CCC(=O)O[C@]1(C(=O)COC)[C@@H](C)C[C@H]2[C@@H]3CCC4=CC(=O)C=C[C@]4(C)C3(F)[C@@H](O)C[C@@]21C` (some centres not stated): the Potency result in [1], in assay [2], in [3], in [5], in assay [6] and in assay [8] was “inactive” each time. In addition, the Potency entry in [14], in [9], in assay [10] and in assay [11] was “inactive” each time. Moreover, the result in [4] and in assay [12] was inactive. Moreover, the Potency in assay [7] was 13.3 µM (active); in assay [16] it was 0.006 µM (active).

`CCc1c(C)[nH]c2c1C(=O)C(CN1CCOCC1)CC2` (configuration not stated): the Potency result in assay [1], in [2], in [17], in assay [3], in assay [5] and in assay [6] was “inactive” in each case. For the same compound, the Potency entry in assay [7], in assay [8], in [9], in assay [10], in [11] and in assay [13] was “inactive” in each case. Besides, the compound was classed as inactive in assay [4] and in assay [12].

For `O=C(O)COCC(=O)O`, the Potency entry in [1], in assay [2], in assay [3], in assay [5], in assay [6] and in [7] was “inactive” throughout. Moreover, the Potency entry in [8], in assay [9], in assay [10], in assay [11] and in assay [13] was “inactive” in each case. In addition, the outcome in assay [4] and in assay [12] was inactive.

In the case of `Nc1ccccc1Nc1ccccc1`, the Potency entry in assay [1], in [2], in [3], in [7], in assay [14] and in assay [9] was “inactive” throughout. Moreover, the Potency result in assay [10] and in [11] was “inactive” in each case. Also, in assay [4], the outcome was inactive. The figures for the Potency in assay [5], in assay [6] and in assay [8] were 68.8 µM (active), 54.6 µM (active) and 2.74 µM (active), respectively.

For `CC1=CC(=C(c2ccc(N)cc2)c2ccc(N)cc2)C=CC1=N`, the activity change, negative = cytotoxicity in [1] was -17.9% [at 8.39 µM]; in assay [4], -17.7% [at 8.39 µM]. For the same compound, the viability change, negative = cytotoxic in assay [2] was -23% [at 8.39 µM]; in assay [6], -16.1% [at 8.39 µM]. For the same compound, the Potency entry in assay [17] was “inactive”. Also, the activity change, negative = inhibition in assay [3] is -3.34% [at 8.39 µM]; in assay [8], -22.7% [at 8.39 µM]; in assay [13] it was 0.722% [at 8.39 µM]. For the same compound, the activity change in [7] was -2.79% [at 8.39 µM, active compounds read high]. Besides, the activation in [14] was -6.24% [at 8.39 µM]; in [18], 0.281% [at 8.39 µM]. The Potency in [9] was 3.1 µM (active). Further, the cAMP activity change in assay [12] is -1.93% [at 8.39 µM].

Turning to `N#Cc1ccc(CC(=O)c2cccc(C(F)(F)F)c2)cc1`, the Potency result in assay [1], in [2], in assay [3], in [5], in [6] and in assay [7] was “inactive” throughout. The Potency entry in assay [9], in assay [11] and in assay [13] was “inactive” in each case. Also, the compound was classed as inactive in [4] and in assay [12].
